Data published in ChEMBL document CHEMBL3988442, “University of Dundee, Small-Polar-MMV Screening Library” (2021).
About 65 (0.1%) of roughly 65,000 compounds showed an effect of 50% or more. The list comes from a sample in which strong results are over-represented; it also holds similar structures and randomly drawn compounds.

Biological target: Tryptophan--tRNA ligase (Mycobacterium tuberculosis (strain ATCC 25618 / H37Rv)) (UniProt P9WFT3)
Assay: Biochemical assay for Mt-TrpRS
Assay type: functional
Set-up: scale not given: direction of the effect not stated beside the values
Details: 10 µM

Chain of Tryptophan--tRNA ligase (Mycobacterium tuberculosis (strain ATCC 25618 / H37Rv)) (P9WFT3 whole entry): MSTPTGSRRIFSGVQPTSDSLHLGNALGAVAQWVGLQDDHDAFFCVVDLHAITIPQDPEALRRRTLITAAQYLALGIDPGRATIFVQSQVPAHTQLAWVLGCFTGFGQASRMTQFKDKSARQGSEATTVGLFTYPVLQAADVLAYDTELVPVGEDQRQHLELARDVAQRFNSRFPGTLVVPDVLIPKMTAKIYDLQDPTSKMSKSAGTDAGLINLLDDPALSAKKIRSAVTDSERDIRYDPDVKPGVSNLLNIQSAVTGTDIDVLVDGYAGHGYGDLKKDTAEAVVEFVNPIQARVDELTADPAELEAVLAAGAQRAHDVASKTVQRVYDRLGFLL

Row | SMILES | Percent Effect [%]
1 | CC(=O)N1CCC1c1nc(-c2ccc(C)s2)no1 (stereo not given) | 13.1
2 | CC(C)CN(C)c1ccc(C(=O)N2CCCC2c2cnn(C)c2)cn1 (stereo not given) | 2.24
3 | CN(C)C(=O)CN1C[C@@H]2CC[C@H](C1)N(Cc1c(F)cccc1Cl)C2 | 2.26
4 | COCCNC(=O)Cn1ccc2sc(C)cc2c1=O | 0.44
5 | CN(C)c1ncccc1CNC(=O)N1CCCC1CN1CCCC1 (stereo not given) | 67.8
6 | CN1C(=O)CC(C(=O)O)C12CCN(Cc1ccc(Cl)c(F)c1)CC2 (stereo not given) | 54.6
7 | CS(=O)(=O)N1CC[C@]2(O)CCN(c3cc(C#N)ccn3)C[C@@H]2C1 | -1.89
8 | c1ccc(Cn2cc(CNCC3CNc4ccnn4C3)cn2)cc1 (stereo not given) | 62.4
9 | Cc1nn(C)c2c(=O)n(CC(=O)NCCC3=CCCCC3)ccc12 | 2.33
10 | CC(C)N1[C@@H](C(=O)NCCN(C)C)C[C@H]2CN(c3ncccn3)C[C@H]21 | 5.77
11 | CCc1cnc(N2C[C@H]3C[C@H](C(=O)NC)[C@@H](C2)O3)nc1 | -4.37
12 | c1cncc(CN2CCO[C@H]3[C@H](OCCN4CCCC4)CC[C@@H]32)c1 | 2.57
13 | c1cnnc(N2CCCC(NCc3nc(-c4cccs4)no3)C2)c1 (stereo not given) | -1.29
14 | CC(C)C(NC(=O)C1CCCC1)c1cc(O)nc(-c2cccnc2)n1 (stereo not given) | 65.2
15 | CCN(CC)CC(=O)N(C)C(c1cccc(F)c1)c1ccccn1 (stereo not given) | 0.435
16 | Cc1nn(C)c(N(C)C)c1CNCCNS(C)(=O)=O | -3.19
17 | COCC1CC2(CCN(C(=O)c3ccc(F)c(Cl)c3)CC2)CO1 (stereo not given) | 54.8
18 | CN1C(=O)CC(C(=O)O)C12CCN(Cc1ccc(Cl)c(Cl)c1)CC2 (stereo not given) | -7.74
19 | CCCN1CCCC2(CCN(Cc3noc(C4CCCC4)n3)C2)C1=O (stereo not given) | 7.84
20 | c1cnnc(N2CCCC(NCc3nc(-c4ccco4)no3)C2)c1 (stereo not given) | 90.8
21 | CC[S+](CC)[c-]1c(=O)[nH]c(=O)n(Cc2ccc(F)cc2)c1=O | -5.58
22 | COCC1CC2(CCN(C(=O)c3cccc(C)c3)CC2)CO1 (stereo not given) | -6.95
23 | CC(C)NC(=O)N(C)C(c1cccc(F)c1)c1ccccn1 (stereo not given) | -3.48

Row | SMILES | Percent Effect [%]
24 | CNC(=O)c1nc(CN2CCOC(CCCC(C)C)C2)no1 (stereo not given) | 0.819
25 | COCCN1C(=O)CO[C@H]2CN(S(=O)(=O)c3ccccc3)C[C@H]21 | -1.73
26 | Cc1nn(C)c(N(C)C)c1CNCCCN(C)S(C)(=O)=O | -0.817
27 | COCCc1noc(CN(C)C2CCCN(c3ccc(C)nn3)C2)n1 (stereo not given) | 0.711
28 | CC(C)c1nn(C)c(N2CCOCC2)c1CNCC(=O)N(C)C | 4.97
29 | O=C(NC1CC(F)(F)C1)[C@]12COC[C@H]1CN(Cc1cccnc1)C2 | -2.86
30 | CCCC(=O)N(C)C(c1cccc(F)c1)c1ccccn1 (stereo not given) | -2.61
31 | Cn1ccnc1CN1C(=O)CO[C@H]2CN(Cc3ccc(F)c(F)c3)C[C@H]21 | 2.2
32 | Cc1nn(C)c(N(C)C)c1CNCCCNS(C)(=O)=O | 24.1
33 | CN(C)C(=O)N[C@H]1CN(Cc2ccc3c(c2)OCO3)[C@@H]2CCCO[C@H]12 | -1.66
34 | Cc1cccc(COC[C@]23COC[C@H]2CN(c2ncccn2)C3)n1 | -0.382
35 | CCc1nnc2n1CCN(Cc1csc(-c3ncccn3)n1)C2 | 1.94
36 | Cc1cccc(NCc2nc(C)ccc2O)c1 | 52.2
37 | O=C(C1CC1)N1CC[C@H]2[C@@H]1CCC(=O)N2c1ccccc1 | 6.13
38 | CCc1cnc(N2C[C@H]3C[C@H](C(=O)NC4CCC4)[C@@H](C2)O3)nc1 | -1.02
39 | Cc1ncsc1C(=O)NC1CCN(CCCC#N)CC1 | -4.15
40 | COc1c(CNC2CCN(c3ncccn3)CC2)c(C(C)C)nn1C | 1.66
41 | COc1ccc(CN2C[C@H]3CN(c4cncnc4)C(=O)[C@H]3C2)cc1 | 0.241
42 | Cc1ccccc1C1(C(=O)NCCN2CCCC2)CCOCC1 | 1.49
43 | CN(CC(=O)Nc1ccncc1)C1CCCN(c2cccnn2)C1 (stereo not given) | -2.13
44 | NC(=O)CN1CCC(c2noc3cc(F)ccc23)CC1 | 76.4
45 | C[C@H]1C[C@H]2CN(C(=O)CC3CC3)CC[C@H]2O1 | 2.03
46 | Cc1ncoc1C(=O)N1C[C@H]2CCC[C@@]2(COCC2CCOCC2)C1 | -1.66

Row | SMILES | Percent Effect [%]
47 | c1ccc(CN2CC[C@@H]3O[C@@H](COCCN4CCCC4)CC[C@@H]32)nc1 | 1.72
48 | Cc1ccc(-c2nc(CN3CCCC3Cn3cncn3)co2)cc1 (stereo not given) | -4.8
49 | CCN(c1ccc(C(=O)N2CCCC2c2cnn(C)c2)cn1)C(C)C (stereo not given) | 64.8
50 | COc1ccc2nnc(CCCC(=O)NCc3cccn3C)n2n1 | 1.21
51 | O=C(NCc1ccco1)[C@@H]1CCO[C@@H]2CCN(c3ncccn3)C[C@@H]21 | 3.59
52 | CCn1cc(NC(=O)NC(CO)Cc2c[nH]c3ccccc23)cn1 (stereo not given) | 2.58
53 | c1ccc(CN2C[C@H]3CCC[C@@]3(COCC3CC3)C2)nc1 | -0.775
54 | Cc1ccc(CN2C[C@H](N3CCOCC3)[C@@H]3OCCC[C@@H]32)o1 | -6.03
55 | Cc1c[nH]c(CN2CC[C@@]3(O)CCN(C(=O)C4CCC4)C[C@H]3C2)n1 | 1.37
56 | Cc1nnc([C@@]23CCO[C@@H]2CCN(S(C)(=O)=O)C3)o1 | 14.4
57 | O=C1CO[C@H]2CN(Cc3ccc4c(c3)OCO4)C[C@H]2N1 | -0.835
58 | O=C(CC1CC1)N1CCO[C@H]2[C@H](OCCCn3cccn3)CC[C@@H]21 | -5.05
59 | CC(C(=O)NCc1ccc(N2CCCCC2)nc1)S(C)(=O)=O (stereo not given) | -4.1
60 | Cn1cnnc1C1CCN(C(=O)c2cc3c(s2)CCC3)CC1 | -1.59
61 | CC(=O)N(C)C(c1cccc(F)c1)c1ccccn1 (stereo not given) | 70.3
62 | Cc1ccc(O)c(CNc2cccc(OCCF)c2)n1 | -4.08
63 | COCCc1noc(CN(C)C2CCCN(c3cccnn3)C2)n1 (stereo not given) | 67.5
64 | Cc1cnn(CC2CCCCN2Cc2nc(N)c3ccccc3n2)c1 (stereo not given) | 1.18
65 | Cn1cc(CCN2CCOC(CNc3cccnn3)C2)cn1 (stereo not given) | 66
66 | CC(NCc1c(C(C)C)nn(C)c1N1CCOCC1)C(=O)N(C)C (stereo not given) | 71.4
67 | Cc1ccc(CNCc2nnc3n2CC(C(F)(F)F)CC3)o1 (stereo not given) | -0.327
68 | Cc1ncc2c(n1)CN(CC(=O)Nc1cc(C)on1)CC2 | 0.514
69 | CC(c1nc(C2CC2)no1)N1CCN(c2ccc(C#N)cn2)CC1 (stereo not given) | 0.106

Row | SMILES | Percent Effect [%]
70 | CC(=O)N1CCN(C(=O)c2cc(C(C)C)no2)[C@H]2CS(=O)(=O)C[C@H]21 | -1.55
71 | CC(C)OCCCNC(=O)CS(=O)(=O)Cc1ccc(C(C)C)cc1 | 2.32
72 | O=C(c1ccccc1)N1CC[C@H]2C[C@H](c3nccs3)O[C@@H]2C1 | 0.277
73 | CN(Cc1cnn(C)c1)C(=O)CN1CCCC(Cn2cncn2)C1 (stereo not given) | 85.4
74 | C=C1C(C)(C)[C@H]2CC[C@]1(C(=O)N1CCC(n3cc(CCO)nn3)CC1)C2 | 1.01
75 | Cn1cnnc1C1CCN(C(=O)CCOc2ccc(Cl)cc2)CC1 | 64.2
76 | CCc1cnc(N2C[C@H]3C[C@H](C(=O)NCC(C)C)[C@@H](C2)O3)nc1 | 1.95
77 | CSc1ccc(C(=O)N2CCOCC2c2c(C)nn(C)c2C)o1 (stereo not given) | -3.05
78 | CCn1cnnc1CNC(=O)NC(c1cccs1)C1CCCC1 (stereo not given) | 55.9
79 | NCCN1C(=O)CC[C@H]2CN(Cc3ccc4occc4c3)CC[C@H]21 | 1.29
80 | Cc1ncsc1C(=O)NC1CCN(CCC#N)CC1 | 57.5
81 | O=C(NCC1=CCCCC1)C(c1cccnc1)N1CCOCC1 (stereo not given) | -0.187
82 | Cc1ncsc1C(=O)NC1CCN(CCC(N)=O)CC1 | 0.56
83 | CCn1cnnc1CNC(=O)NC(C)c1cccs1 (stereo not given) | -0.56
84 | O=C1N(CCO)CCCC12CCN(Cc1noc(C3CCCC3)n1)C2 (stereo not given) | 7.84
85 | Cc1cc(CN2CCN(C(=O)NCc3cccs3)CC2)no1 | -4.93
86 | CN(Cc1ccccc1)C(=O)CN1CCCC(Cn2cncn2)C1 (stereo not given) | 5.08
87 | CCN(CC1CCOC1)C(=O)c1ccc(N2CCOCC2)c(F)c1 (stereo not given) | 18.7
88 | O=C1CC[C@H]2CN(Cc3ccc(Cl)s3)CC[C@H]2N1CCc1c[nH]cn1 | 0.411
89 | O=C1CO[C@@H]2CN(S(=O)(=O)c3ccccc3)C[C@H]2N1CC1CC1 | 4.3
90 | O=C(N[C@@H]1CN(C2CCCC2)C[C@@H]2CCCO[C@@H]21)c1cnccn1 | -1.79
91 | CC(C)C(NC(=O)C1CC1)c1cc(O)nc(-c2cccnc2)n1 (stereo not given) | 2.42
92 | COc1cccc(F)c1CN1CCC(c2nccc(C)n2)C1 (stereo not given) | -3.03

Row | SMILES | Percent Effect [%]
93 | COC(=O)c1ncccc1N1CCCCC1 | 0.136
94 | CCC(CC)c1nnc(NC(=O)NC(C)Cn2cccn2)s1 (stereo not given) | 69.6
95 | CCN(CCCNCc1c(C)nn(C)c1N(C)C)S(C)(=O)=O | -2.27
96 | COCCN1C[C@H]2CCN(C(=O)Nc3ccccc3C)CC[C@H]2S1(=O)=O | -4.45
97 | COc1ccc(CCc2nnc(NC(=O)C3CC34CCC4)s2)cc1OC (stereo not given) | -2.9
98 | Cn1cc(CN2CC[C@H]3OCC[C@@H](C(=O)NCc4ccco4)[C@@H]3C2)cn1 | 0.83
99 | O=C1C[C@H]2[C@@H](CCN2C(=O)c2ccoc2)N1CCN1CCOCC1 | 2.55
100 | Cc1occc1C(=O)N1C[C@@H]2CCCO[C@@H]2[C@H](N(C)Cc2ccco2)C1 | 1.95
101 | Cc1nn(C)c(C)c1C1COCCN1C(=O)c1ccc(Cl)o1 (stereo not given) | 80.8
102 | CCNC(=O)N(C)C(c1cccc(F)c1)c1ccccn1 (stereo not given) | 2.8
103 | CCNC(=O)N1C[C@@H]2OCC(=O)N(CC3CC3)[C@@H]2C1 | -1.91
104 | O=C(NCc1ccccc1)N1C[C@H]2CCN[C@H]2C1 | 2.62
105 | CC(C)N(C)CC(=O)N(C)C(c1cccc(F)c1)c1ccccn1 (stereo not given) | 94.7
106 | Cc1cnn(CC2CCCN2Cc2nnc(C(C)C)o2)c1 (stereo not given) | 60.5
107 | CN1C(=O)CC(C(=O)O)C12CCN(Cc1ccc(F)c(Cl)c1)CC2 (stereo not given) | -3.47
108 | c1ccc(CCN2CCOC(CNc3cccnn3)C2)nc1 (stereo not given) | -2.61
109 | O=C(c1ccnnc1)N1C[C@@H]2C[C@@H](c3nc(C4CC4)cs3)O[C@@H]2C1 | 2.42
110 | CN(C)c1ncccc1CNC(=O)N1CCCC1c1ccsc1 (stereo not given) | -2.64
111 | c1ccc(O[C@@H]2CC[C@H]3[C@H]2OCCN3Cc2ccsc2)nc1 | 8.46
112 | CCCN(CC)c1ccc(C(=O)N2CCCC2c2cnn(C)c2)cn1 (stereo not given) | -3.89
113 | NC(=O)N1CCc2cc(C(=O)O)c(-c3ccsc3)nc2CC1 | -4.21
114 | CCc1nnc(CN2CCCC2Cn2cc(C)cn2)o1 (stereo not given) | 9.78
115 | COCCNC(=O)[C@H]1C[C@@H]2CCN(c3ccccc3)C[C@H]2O1 | 6.99
